HT1080NT lethal = kills 2HG-producing HT-1080-NT fibrosarcoma cells | HT-1080-NT fibrosarcoma viability, CellTiter-Glo ATP luminescence, 48 h | 360,000 compounds, 1.6% hits | Potency, µM (top dose mostly 46.1 µM), for inactives: top-dose activity, negative = less viability, hits mostly cytotoxic | AID 686970;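 also: NT is the 2HG producing partner of a matched IDH1 knockdown line; 0% = DMSO-treated cells and -100% = media-only wells without cells; nearly all actives have a fitted effect of over 55% in size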
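A 48-hour cytotoxicity screen used HT-1080-NT cells plated 2 hours before compound delivery. ATP-based CellTiter-Glo luminescence measured viability, normalized to DMSO and no-cell controls.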
HT1080 IDH1KD tx = HT-1080 IDH1 knockdown cell toxicity (counter line) | AID 686971 | HT-1080 IDH1 knockdown viability, ATP luminescence, 48 h | Potency, µM (doses to about 46.1 µM), for inactives: at the highest dose activity, negative = toxicity, usual class: cytotoxic | 360,000 compounds, 2% hits;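 also: 0% = DMSO wells and -100% = cell-free medium wells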
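% activity derives from luminescence (CellTiter-Glo), normalised to DMSO and no-cell wells. HT-1080-IDH1KD cells, 750/well, had 48 h compound exposure at 37 °C.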
KB-3-1 cytotox = kills parental KB-3-1 adenocarcinoma cells | KB-3-1 viability, CellTiter-Glo ATP luminescence, 72 h | Potency, µM (titrated, usually from 46.1 µM), hits mostly cytotoxic | 400,000 compounds, 1.4% hits | AID 1347075; also: nearly all actives have a fitted effect of over 60% in size
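KB-3-1 parental drug-naive adenocarcinoma cells in DMEM/10% FBS, incubated 72 h at 37 C with pin-transferred compounds across a concentration series. Viability by CellTiter-Glo luminescence; concentration-response curves fitted after normalization.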
KB-V1 MDR tox = KB-V1 MDR subline cytotoxicity | 400,000 compounds, 3.4% hits | Potency, µM (highest dose often 46.1 µM), actives largely listed as cytotoxic | KB-V1 MDR cells viability, CellTiter-Glo, 72 h; also: nearly all actives have a fitted effect of over 60% in size
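Readout: CellTiter-Glo luminescence, 10 min after addition. Cells: KB-V1 MDR subline, 72 h at 37 degrees C with compound. Analysis: corrected, normalized data fitted to concentration-effect curves.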
TDP1 cell CPT = growth inhibition of DT40 Tdp1-/-;hTDP1 cells with camptothecin (screen for TDP1 inhibitors); chicken DT40 Tdp1-/-;hTDP1 cells + 20 nM CPT, ATP luminescence, 48 h; Potency, µM (series often up to 46.2 µM), without a hit: at the highest dose activity change, negative = growth inhibition, usual class: inhibitors; 420,000 compounds, 12% hits; AID 686979; also: nearly all actives have a fitted effect of over 55% in size
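Chicken DT40 Tdp1-/- cells complemented with human TDP1, 400 cells/well, exposed to compounds plus 20 nM camptothecin for at least 48 h at 37 C; viability read as ATP content by CellTiter-Glo luminescence.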
DT40 TDP1 no CPT = qHTS for Inhibitors of human tyrosyl-DNA phosphodiesterase 1 (TDP1): qHTS in cells in absence of CPT | 420,000 compounds, 15% hits | Potency, µM (series often up to 46.2 µM), inactives show at the top dose activity change, negative = growth inhibition, actives largely listed as inhibitors | DT40 Tdp1-/- hTDP1 cells, no CPT, ATP luminescence, 48 h; also: nearly all actives have a fitted effect of over 55% in size
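Growth of hTDP1-complemented DT40 Tdp1-knockout cells is measured by ATP luminescence after at least 48 hr compound exposure at 37 °C, with DMSO substituting for the 20 nM CPT used in the parallel screen.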
* = called active by the depositor; ! = not confirmed by another sample; [ ] = dose if it differs, or a comment. The list is not random: actives were taken first. Their share in the collection is about 19%. Calls follow the shape of the dose curve; as a rule, active = well fitted curve in the direction sought with a large enough effect; inconclusive = small, poorly fitted or top-dose-only effect, or another doubt; inactive = no such curve, though single readings can be large; an effect the other way counts as inactive or inconclusive. Unless noted, % is scaled to controls: 0 for no effect and ±100 for the full control effect; potency is read from the fitted curve at half-maximal effect.

How did Cc1ccccc1OCC(=O)Nc1ccccc1C(=O)OCc1cc(=O)n2c(C)csc2n1 do in these assays?
TDP1 cell CPT: 2.6µM*; DT40 TDP1 no CPT: 4.6µM*

What do the screens show for `COC(=O)[C@@]1(Cc2ccccc2)[C@H]2C(=O)N(C)C(=O)[C@H]2[C@H]2CN=C(SCc3ccccc3)N21`?
HT1080NT lethal: 4%; HT1080 IDH1KD tx: 2%; KB-3-1 cytotox: inactive; KB-V1 MDR tox: inactive; TDP1 cell CPT: 15µM*; DT40 TDP1 no CPT: inconclusive

Results for Cc1ccc(S(=O)(=O)NC2CC(C)(C)N(O)C(C)(C)C2)cc1 ?
HT1080NT lethal: 9%; HT1080 IDH1KD tx: 1%; KB-3-1 cytotox: inactive; KB-V1 MDR tox: inconclusive; TDP1 cell CPT: inconclusive; DT40 TDP1 no CPT: 21µM*

What do the screens show for `CC(C)c1ccc(NC2CCCN(C(=O)CC3CCCC3)C2)cc1` (centres undefined)?
HT1080NT lethal: inconclusive; HT1080 IDH1KD tx: -20%; KB-3-1 cytotox: inactive; KB-V1 MDR tox: inactive; TDP1 cell CPT: 21µM*; DT40 TDP1 no CPT: 10µM*

What do the screens show for `CCOC(=O)c1c(C)n(C)c2cc(OCCN(CC)CC)ccc12`?
HT1080NT lethal: -24%; HT1080 IDH1KD tx: 3%[9.24 µM]; KB-3-1 cytotox: inactive; KB-V1 MDR tox: inconclusive; TDP1 cell CPT: 1%; DT40 TDP1 no CPT: 0%

What do the screens show for `CN(C)N=Nc1nc2c([nH]1)c(=O)n(C)c(=O)n2C`?
HT1080NT lethal: 0%; HT1080 IDH1KD tx: -7%; KB-3-1 cytotox: inactive; KB-V1 MDR tox: inactive; TDP1 cell CPT: -4%; DT40 TDP1 no CPT: -25%

How did c1ccc(-c2nc(NCC3CC3)nc3ccsc23)cc1 do in these assays?
HT1080NT lethal: 13%; HT1080 IDH1KD tx: 4%; KB-3-1 cytotox: inactive; KB-V1 MDR tox: inactive; TDP1 cell CPT: 16µM*; DT40 TDP1 no CPT: inconclusive

What do the screens show for `COc1cccc(CNC(=O)CN2C(=O)COc3ccc(S(=O)(=O)N4CCC(C)CC4)cc32)c1`?
HT1080NT lethal: -9%; HT1080 IDH1KD tx: -1%; KB-3-1 cytotox: inactive; KB-V1 MDR tox: inactive; TDP1 cell CPT: -26%; DT40 TDP1 no CPT: -6%

What do the screens show for `O=C(COC(=O)c1ccc([N+](=O)[O-])o1)NC1CCCCC1`?
HT1080NT lethal: -1%; HT1080 IDH1KD tx: 6%; KB-3-1 cytotox: inactive; KB-V1 MDR tox: inactive; TDP1 cell CPT: 0.0082µM*; DT40 TDP1 no CPT: 0.0082µM*

Results for COc1cccc(OCC(=O)NCC2CCCO2)c1 (centres undefined) ?
HT1080NT lethal: -1%; HT1080 IDH1KD tx: 0%; KB-3-1 cytotox: inactive; KB-V1 MDR tox: inactive; TDP1 cell CPT: 2%; DT40 TDP1 no CPT: 12%

How did Cc1ccc(-c2cc(NC(=O)COc3ccc(Cl)cc3C)on2)cc1 do in these assays?
KB-3-1 cytotox: inactive; KB-V1 MDR tox: inconclusive; TDP1 cell CPT: -12%; DT40 TDP1 no CPT: -22%

How did O=C(c1ccc2c(=O)n3c(nc2c1)CCCCC3)N1CCN(C(c2ccccc2)c2ccccc2)CC1 do in these assays?
HT1080NT lethal: 18µM*; HT1080 IDH1KD tx: 10µM*; KB-3-1 cytotox: inconclusive; KB-V1 MDR tox: inconclusive; TDP1 cell CPT: inconclusive; DT40 TDP1 no CPT: inconclusive

How did Cc1cccc(C)c1NC(=O)c1ccc(-c2cc(F)ccc2F)o1 do in these assays?
HT1080NT lethal: inconclusive; HT1080 IDH1KD tx: inconclusive; KB-3-1 cytotox: inactive; KB-V1 MDR tox: inactive; TDP1 cell CPT: 18µM*; DT40 TDP1 no CPT: 16µM*

Results for N#CCCN(Cc1cccnc1)S(=O)(=O)c1ccc2ccccc2c1 ?
HT1080NT lethal: 1%; HT1080 IDH1KD tx: 1%; KB-3-1 cytotox: inactive; KB-V1 MDR tox: 23µM*; TDP1 cell CPT: inconclusive; DT40 TDP1 no CPT: -26%

Screening data: PubChem, National Center for Advancing Translational Sciences (NCATS)
